1 compound from PubChem BioAssay (NCATS) can be followed below.

SMILES strings stand for the structures. Values joined by “and” are separate entries in the source; they are usually repeats but may differ in a detail not shown here. Identical values can stand only once. Records with an inconclusive call do not appear. Active and inactive are the calls of the source. Unless noted, calls follow the shape of the dose curve; as a rule, active = well fitted curve in the direction sought with a large enough effect; inconclusive = small, poorly fitted or top-dose-only effect, or another doubt; inactive = no such curve, though single readings can be large; an effect the other way counts as inactive or inconclusive.

Assay [1] concerns the target Cytochrome P450 1A2 (Homo sapiens) (UniProt P05177). Kind of assay: p450-cyp1a2 (AID 410; calls by dose curve; also: potency is read from the fitted curve at half-maximal effect). An outline of the steps: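 Inhibition was calculated relative to 57 uM furafylline (full inhibition). The reaction used human CYP1A2 at 20nM with Luciferin-ME at its Km, 100uM, driven by an NADPH-regenerating system for 60 min at room temperature.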
Assay [2] is described as follows: NFAT Signaling Pathway (AID 444; active = well fitted curve in either direction with a large enough effect, not every such curve was filed as active;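 also: carbachol stimulus at about its EC50 of 1 µM final; % is scaled to controls: 0 for no effect and ±100 for the full control effect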). Conditions: Jurkat NFAT-bla M1, carbachol, beta-lactamase ratio, 5 h; at 17.2 µM (top of the series). The method in brief: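 Jurkat cells carrying an NFAT-driven β-lactamase reporter and co-transfected muscarinic M1 receptor were treated with compound plus carbachol (1 uM final, an EC50 level) for 5 h at 37 °C. CCF4 loading followed for 1 h at RT; 460/530 nm ratio gave %activity.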

The target in assay [3] is Glucocorticoid receptor (Homo sapiens) (UniProt P04150). Kind of assay: GR-GFP Redistribution (AID 450;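 active = compounds whose dose series gives a full or clear partial fitted curve of increased nuclear translocation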; also: potency is read from the fitted curve at half-maximal effect). To be noted: U2OS GR-GFP nuclear translocation, laser cytometry, 2 h.
Assay [4] shares this target. Kind of assay: GR-EFC Redistribution (AID 451; calls by dose curve; also: potency is read from the fitted curve at half-maximal effect). To be noted: CHO-K1 GR-EFC translocation, beta-gal luminescence, 2 h. The method in brief: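 CHO-K1 cells stably expressing nuclear-localized β-gal enzyme acceptor and GR fused C-terminally to the enzyme donor fragment; ligand-driven nuclear translocation restores β-gal by complementation. Compounds titrated up to 46 uM final, 2 h at 37 °C; luminescence read.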

The target in assay [5] is Mitogen-activated protein kinase 10 (Mus musculus) (UniProt Q61831). Kind of assay: JNK3 AlphaScreen Assay (AID 530; active = well fitted curve in either direction with a large enough effect, not every such curve was filed as active;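 also: kinase came from lysate of stimulated human HepG2 cells; signal reports phosphorylation of biotinylated GST-cJun 1-79 at Ser73 with 10 µM ATP; % is scaled to controls: 0 for no effect and ±100 for the full control effect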). The method in brief: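 JNK3 came from HepG2 lysates pre-activated with IL-1beta and TNF-alpha and phosphorylated biotinylated GST-cJun (1-79) at 10 uM ATP, pH 7.6, room temperature. Compounds were titrated. AlphaScreen signal used anti-phospho-cJun (Ser73) antibody.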
A general note: In Alpha technology, singlet oxygen from a donor bead excites a nearby acceptor bead.

In assay [6] the target is 3',5'-cyclic-AMP phosphodiesterase 4B (Homo sapiens) (UniProt Q07343). Kind of assay: qHTS Assay for Inhibitors of PDE-IV (AID 607; active = well fitted activation curve with a large enough effect in the main read-out, with a control signal flat, not every such curve was filed as active; also: % of control where 0% means no effect). An outline of the steps: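 Cell-based read-out of cAMP via a modified cyclic nucleotide-gated channel and membrane potential dye (535/590 nm) in HEK293 cells expressing PDE4 endogenously. Compounds tested up to 22.9 uM final; 100 uM RO 20-1724 reference.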
In general terms: In qHTS, concentration-response curves come from the screen itself.

Assay [7] addresses Cytochrome P450 3A4 (Homo sapiens) (UniProt P08684). Kind of assay: qHTS Assay for Inhibitors and Substrates of Cytochrome P450 3A4 (AID 884). Also: % is scaled to controls: 0 for no effect and ±100 for the full control effect; nearly all actives have a fitted effect of over 50% in size. An outline of the steps: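 20 nM human CYP3A4 with 25 uM Luciferin-PPXE (at KM) in 200 mM KPO4, preincubated 10 min with compound; NADPH regeneration started a 60 min RT reaction. Luciferin detected by luminescence, normalized to 57 uM ketoconazole as full inhibition.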

The target is the same in assay [8]. Kind of assay: qHTS Assay for Activators of Cytochrome P450 3A4 (AID 885). Also: nearly all actives have a fitted effect of over 65% in size. An outline of the steps:
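Signal was normalized against complete inhibition by 57 uM ketoconazole. The reaction used 20nM CYP3A4 with 25uM Luciferin-PPXE, 10-min compound preincubation and a 60-min NADPH-supported step at RT.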

The target in assay [9] is Cytochrome P450 2D6 (Homo sapiens) (UniProt P10635). Kind of assay: qHTS Assay for Inhibitors and Substrates of Cytochrome P450 2D6 (AID 891). Also: potency is read from the fitted curve at half-maximal effect; nearly all actives have a fitted effect of over 60% in size. An outline of the steps:
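Human CYP2D6 (5 nM) with 30 uM Luciferin-ME EGE (at Km) in 100 mM KPO4, compound preincubated 10 min, then NADPH regeneration system for 60 min at room temperature. Luciferin read by luminescence; normalized to 1.43 uM quinidine.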

Assay [10] can be described thus: qHTS Assay for Identification of Small Molecule Agonists for Hypoxia Response Element Signaling Pathway (AID 914; active = well fitted activation curve with a large enough effect in the signal ratio, with a control signal flat, not every such curve was filed as active; the % refers to the signal ratio; also: potency is read from the fitted curve at half-maximal effect). To be noted: ME-180 (cervical carcinoma) HRE-bla reporter, beta-lactamase ratio, CoCl2, 17 h; activation: stronger effect = higher value. An outline of the steps: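 A beta-lactamase reporter under hypoxia response element control in ME-180 cells served as the system. Compound titrations plus EC50 CoCl2 ran 17 h at 37 degrees Celsius; AC50 values were fitted from %Activity.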

Assay [11] is described as follows: Confirmation and Secondary Assay for Modulators of Hemoglobin Beta Chain Splicing at IVS2 705 locus (AID 930).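 Also: HeLa cells stably expressing the EGFP-705 splicing reporter; GFP fluorescence per well restored by corrected splicing of the IVS2-705 intron in EGFP; % of control where 0% means no effect.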 The method in brief: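 Fluorescence gain (488 nm laser, 500-520 nm PMT) reflects restored correct splicing of a mutant IVS2-705 intron inside EGFP in stably transfected HeLa cells after 2-day compound treatment.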
A short description of assay [12]: qHTS Assay for Lipid Storage Modulators (AID 1519; calls by dose curve). To be noted: Drosophila S3 cells, BODIPY lipid droplet/cell ratio, laser cytometry, cells loaded with oleic acid. The method in brief:
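Cells seeded at 5,000 per well were treated with compounds over a concentration series and loaded with oleic acid (400 uM, as added). Lipid droplet fluorescence (488 nm excitation, 500-530 nm channel) was read by laser-scanning cytometry and normalized to 20 uM Triacsin C.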

For assay [13], the target named is Ubiquitin carboxyl-terminal hydrolase 1 (Homo sapiens) (UniProt O94782). Kind of assay: Inhibitors of USP1/UAF1: Pilot qHTS (AID 504865).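 Also: rhodamine fluorescence freed from ubiquitin-rhodamine substrate followed over time; top concentration of the series differs between compounds; % is scaled to controls: 0 for no effect and ±100 for the full control effect; nearly all actives have a fitted effect of over 35% in size.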 An outline of the steps:
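Enzyme-free wells gave the negative control, while test wells held 1nM USP1/UAF1 preincubated with compound for 15 min at room temperature. Ub-Rho at 150nM final started the reaction, and fluorescence at 480/540 nm was recorded kinetically.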

Assay [14] has as its system Zika virus NS2B-NS3 protease. Kind of assay: Primary screen GU AMC qHTS for Zika virus inhibitors (AID 1347154). Also: potency is read from the fitted curve at half-maximal effect; nearly all actives have a fitted effect of over 70% in size. An outline of the steps: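 Unlinked Zika NS2B hydrophilic domain/NS3 protease domain noncovalent complex (25 nM final) in 10 mM Tris-HCl pH 8.0, 0.01% Tween 20, with AMC peptide substrate. Fluorescence (ex 340, em 450 nm) change over 15 min, room temperature; percent inhibition fitted to 4-parameter Hill equation.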

Assay [15] concerns Zika virus NS2B-NS3 protease (linked construct). Kind of assay: Primary screen NINDS Rhodamine qHTS for Zika virus inhibitors (AID 1347160). Also: % is scaled to controls: 0 for no effect and ±100 for the full control effect; nearly all actives have a fitted effect of over 55% in size. The method in brief:
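In 10 mM Tris-HCl pH 8.0 containing 0.01% Tween 20, linked NS2B-NS3 protease (25 nM final) is exposed to test compounds for 15 min. Cleavage of 1.5 microM Rhodamine110 substrate is tracked by fluorescence over 15 min.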

The nature of assay [16]: OV-KATE Cancer Cell Toxicity qHTS against the NCATS CANVASS Library (AID 1347345). Also: % is scaled to controls: 0 for no effect and ±100 for the full control effect. The method in brief:
(§1)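 Bortezomib titration and single-dose wells served as plate controls. Test compounds, 11 points, acted on 1000 cells/well for 72 h at 37 degrees C; CellTiter-Glo luminescence quantified remaining viable cells.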

Assay [17] in a line: SW1088 Cancer Cell Toxicity qHTS against the NCATS CANVASS Library (AID 1347350). Also: % is scaled to controls: 0 for no effect and ±100 for the full control effect; nearly all actives have a fitted effect of over 75% in size. The method in brief:
as §1

Assay [18] in a line: U-118MG Cancer Cell Toxicity qHTS against the NCATS CANVASS Library (AID 1347351). Also: % is scaled to controls: 0 for no effect and ±100 for the full control effect. The method in brief:
as §1

Assay [19] can be described thus: A2780 Cisplatin Sensitive Ovarian Cancer Cell Toxicity qHTS against the NCATS CANVASS Library (AID 1347353). Also: nearly all actives have a fitted effect of over 60% in size. An outline of the steps: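 Seventy-two-hour exposure of cisplatin-sensitive A2780 ovarian cells to an 11-concentration qHTS series; cytotoxicity is inferred from loss of ATPLite luminescence. Bortezomib titration served as positive control.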
The nature of assay [20]: HPAF-II 24hr Apoptosis Induction qHTS against the NCATS CANVASS Library (AID 1347356). Also: 0% is about no effect. An outline of the steps: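 Apoptosis induction in HPAF-II pancreatic cancer cells is measured as caspase-3/7 luminescence after a 24-hour exposure to compounds.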
Assay [21] can be described thus: HEK293 18hr Apoptosis Induction qHTS against the NCATS CANVASS Library (AID 1347357). Also: 0% is about no effect. The method in brief: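 Natural products applied to HEK293 for 18 hr; Caspase-Glo 3/7 readout.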
Assay [22] is described as follows: HPAF-II 12hr Apoptosis Induction qHTS against the NCATS CANVASS Library (AID 1347358). Also: 0% is about no effect. The method in brief:
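Apoptosis in HPAF-II pancreatic cancer cells is scored as caspase 3/7 luminescence following a 12-hour exposure to an 11-point compound series.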

Chain of Cytochrome P450 3A4 (Homo sapiens) (P08684 whole entry, looked up): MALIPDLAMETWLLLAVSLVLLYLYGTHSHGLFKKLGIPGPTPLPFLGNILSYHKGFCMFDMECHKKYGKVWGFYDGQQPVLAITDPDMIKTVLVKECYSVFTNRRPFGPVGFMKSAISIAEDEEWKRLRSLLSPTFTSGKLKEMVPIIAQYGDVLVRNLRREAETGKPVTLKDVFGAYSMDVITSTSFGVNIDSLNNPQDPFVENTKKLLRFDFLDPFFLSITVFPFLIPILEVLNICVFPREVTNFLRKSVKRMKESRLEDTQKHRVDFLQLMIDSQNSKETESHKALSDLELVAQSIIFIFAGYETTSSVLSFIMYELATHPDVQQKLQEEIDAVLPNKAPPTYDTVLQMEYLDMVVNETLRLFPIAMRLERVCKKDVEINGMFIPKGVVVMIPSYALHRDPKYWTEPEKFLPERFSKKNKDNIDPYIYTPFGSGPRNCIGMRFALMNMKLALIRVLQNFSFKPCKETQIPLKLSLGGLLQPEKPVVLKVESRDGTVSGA
Chain of Glucocorticoid receptor (Homo sapiens) (P04150 whole entry, looked up, the tested form may be a part): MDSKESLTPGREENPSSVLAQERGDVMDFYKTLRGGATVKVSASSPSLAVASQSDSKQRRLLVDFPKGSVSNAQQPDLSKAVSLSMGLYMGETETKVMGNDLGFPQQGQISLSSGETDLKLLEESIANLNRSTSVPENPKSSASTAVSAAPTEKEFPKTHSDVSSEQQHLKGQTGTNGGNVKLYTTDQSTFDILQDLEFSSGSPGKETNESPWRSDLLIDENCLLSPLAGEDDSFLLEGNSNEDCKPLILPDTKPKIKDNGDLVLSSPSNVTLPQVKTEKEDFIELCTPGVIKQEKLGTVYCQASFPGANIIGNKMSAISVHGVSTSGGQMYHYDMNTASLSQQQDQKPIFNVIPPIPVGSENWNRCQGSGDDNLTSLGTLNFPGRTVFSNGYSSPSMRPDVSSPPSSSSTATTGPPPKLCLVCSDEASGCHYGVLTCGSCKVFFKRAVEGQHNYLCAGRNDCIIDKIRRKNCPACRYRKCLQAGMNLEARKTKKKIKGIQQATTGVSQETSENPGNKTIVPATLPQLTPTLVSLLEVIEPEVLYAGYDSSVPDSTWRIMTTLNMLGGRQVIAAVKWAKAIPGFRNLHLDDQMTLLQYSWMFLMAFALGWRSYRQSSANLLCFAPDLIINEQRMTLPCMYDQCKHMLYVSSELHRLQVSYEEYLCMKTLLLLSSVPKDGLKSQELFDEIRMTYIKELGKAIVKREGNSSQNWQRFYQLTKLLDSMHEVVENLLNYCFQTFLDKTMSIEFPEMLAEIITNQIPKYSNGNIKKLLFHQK
Chain of Cytochrome P450 1A2 (Homo sapiens) (P05177 whole entry, looked up): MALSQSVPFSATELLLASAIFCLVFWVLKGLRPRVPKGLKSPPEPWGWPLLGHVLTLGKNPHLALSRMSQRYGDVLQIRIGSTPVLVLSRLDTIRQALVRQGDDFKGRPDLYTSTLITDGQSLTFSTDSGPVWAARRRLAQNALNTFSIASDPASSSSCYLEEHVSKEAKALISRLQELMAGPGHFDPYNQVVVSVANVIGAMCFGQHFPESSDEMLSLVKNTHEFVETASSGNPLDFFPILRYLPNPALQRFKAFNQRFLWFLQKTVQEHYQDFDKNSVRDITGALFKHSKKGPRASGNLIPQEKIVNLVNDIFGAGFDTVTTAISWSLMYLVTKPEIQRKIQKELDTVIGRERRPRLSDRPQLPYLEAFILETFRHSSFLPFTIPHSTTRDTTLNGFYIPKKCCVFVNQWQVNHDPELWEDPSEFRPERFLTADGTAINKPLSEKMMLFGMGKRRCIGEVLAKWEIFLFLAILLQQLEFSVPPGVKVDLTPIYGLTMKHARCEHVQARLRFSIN
Chain of Cytochrome P450 2D6 (Homo sapiens) (P10635 whole entry, looked up): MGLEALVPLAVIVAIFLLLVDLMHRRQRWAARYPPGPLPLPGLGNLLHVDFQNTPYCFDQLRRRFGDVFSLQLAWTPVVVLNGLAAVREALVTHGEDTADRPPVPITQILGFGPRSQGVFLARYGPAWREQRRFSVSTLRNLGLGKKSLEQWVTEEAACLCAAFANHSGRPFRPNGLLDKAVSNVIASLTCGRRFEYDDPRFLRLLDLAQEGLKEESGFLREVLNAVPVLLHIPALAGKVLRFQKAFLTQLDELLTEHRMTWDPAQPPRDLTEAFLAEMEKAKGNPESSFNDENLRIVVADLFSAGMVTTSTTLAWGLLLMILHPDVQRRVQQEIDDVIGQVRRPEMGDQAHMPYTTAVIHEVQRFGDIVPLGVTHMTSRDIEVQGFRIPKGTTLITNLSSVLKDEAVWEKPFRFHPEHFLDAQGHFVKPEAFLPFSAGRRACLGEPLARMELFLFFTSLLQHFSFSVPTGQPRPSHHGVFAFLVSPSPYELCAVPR
Chain of 3',5'-cyclic-AMP phosphodiesterase 4B (Homo sapiens) (Q07343 whole entry, looked up): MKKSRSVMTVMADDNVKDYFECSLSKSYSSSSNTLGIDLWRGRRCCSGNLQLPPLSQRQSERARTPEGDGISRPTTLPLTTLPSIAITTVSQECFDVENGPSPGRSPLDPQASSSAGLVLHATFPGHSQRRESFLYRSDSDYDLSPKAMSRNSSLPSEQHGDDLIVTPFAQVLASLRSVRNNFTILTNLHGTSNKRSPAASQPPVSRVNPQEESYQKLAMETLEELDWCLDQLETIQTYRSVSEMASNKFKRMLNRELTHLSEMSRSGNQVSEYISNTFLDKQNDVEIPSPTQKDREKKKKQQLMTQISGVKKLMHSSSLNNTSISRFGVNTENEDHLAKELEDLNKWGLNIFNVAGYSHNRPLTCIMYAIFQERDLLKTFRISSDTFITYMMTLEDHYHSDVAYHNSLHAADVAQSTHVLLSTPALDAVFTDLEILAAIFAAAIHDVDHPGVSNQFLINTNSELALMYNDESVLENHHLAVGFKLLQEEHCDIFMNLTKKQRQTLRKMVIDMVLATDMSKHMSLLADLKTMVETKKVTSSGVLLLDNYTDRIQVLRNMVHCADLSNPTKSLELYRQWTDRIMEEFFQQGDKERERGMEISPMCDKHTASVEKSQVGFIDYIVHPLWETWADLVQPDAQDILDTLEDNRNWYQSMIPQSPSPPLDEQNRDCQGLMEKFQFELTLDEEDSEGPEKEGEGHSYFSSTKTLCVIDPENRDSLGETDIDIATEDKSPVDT
Chain of Ubiquitin carboxyl-terminal hydrolase 1 (Homo sapiens) (O94782 whole entry, looked up): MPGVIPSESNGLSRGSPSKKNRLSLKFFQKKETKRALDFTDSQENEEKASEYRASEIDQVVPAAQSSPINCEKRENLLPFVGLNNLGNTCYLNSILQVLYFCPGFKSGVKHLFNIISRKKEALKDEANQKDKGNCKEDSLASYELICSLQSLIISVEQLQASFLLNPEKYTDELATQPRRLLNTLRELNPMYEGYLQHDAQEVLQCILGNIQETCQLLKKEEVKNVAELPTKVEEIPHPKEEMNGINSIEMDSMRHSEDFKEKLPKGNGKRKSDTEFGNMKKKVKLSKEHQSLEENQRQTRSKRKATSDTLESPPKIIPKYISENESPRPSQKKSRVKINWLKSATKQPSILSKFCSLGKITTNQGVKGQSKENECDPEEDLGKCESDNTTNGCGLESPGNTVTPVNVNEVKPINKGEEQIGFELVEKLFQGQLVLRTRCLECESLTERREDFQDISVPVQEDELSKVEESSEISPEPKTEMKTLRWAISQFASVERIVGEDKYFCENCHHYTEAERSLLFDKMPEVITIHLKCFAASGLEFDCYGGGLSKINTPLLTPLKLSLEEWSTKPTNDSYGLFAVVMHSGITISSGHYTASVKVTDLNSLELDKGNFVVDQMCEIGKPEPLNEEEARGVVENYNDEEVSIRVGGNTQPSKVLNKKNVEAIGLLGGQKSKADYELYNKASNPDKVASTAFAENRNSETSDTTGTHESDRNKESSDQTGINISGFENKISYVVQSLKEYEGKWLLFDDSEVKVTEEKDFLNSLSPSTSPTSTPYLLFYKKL

For the compound `COc1ccc2c3c([nH]c2c1)C(C)=NCC3`, the Potency is 794 nM (active) and 251 nM (active) in [1]; > 20.6 µM (inactive) and > 46 µM (inactive) in [3]; > 20.6 µM (inactive) and > 46 µM (inactive) in [4]; 3.98 µM (active) in [9]; 10 µM (active) in assay [10]; 21.2 µM (active) in assay [14]. In addition, the activity change, negative = inhibition in assay [2] was -3.75% (inactive); in [12] (at 25.7 µM (top of the series)) it was 1.66% (inactive). The outcome in [5], in assay [11], in assay [20] and in [22] was inactive. Moreover, the Potency result in assay [6], in assay [7], in assay [8], in assay [13], in [15] and in assay [16] was “inactive” each time. For the same compound, the Potency result in assay [17], in assay [18], in assay [19] and in assay [21] was “inactive” in each case. Also, the max response in assay [12] (measured here: cell count channel max response) was determined as 0.146%; in assay [12] (measured here: lipid channel max response), 2.64%.
